The results in this text go back to PubChem BioAssay AID743445 (Broad Institute, 2014).

In all, about 310,000 compounds went through this assay and about 1,700 (0.55%) were called active. This is one part of a sample in which actives are shown more often than they occur. Unmarked numbers belong to inactive results. No stated cut-off is given here; in the data, active means inhibition above about 50%; inactive means the rest.

As usually defined, the inhibition is the change of the read-out against control, counted positive when it falls.

This assay deals with Histone-lysine N-methyltransferase NSD2 (Homo sapiens) (UniProt O96028). The assay can be described thus: blockers of NSD2 lysine methylation activity – biochemical, AlphaScreen, single concentration, set 2, primary screen (AID 743445). Conditions: NSD2 peptide methylation, 120 min, at 12.5 µM, hits give high values. In general terms: In Alpha technology, singlet oxygen from a donor bead excites a nearby acceptor bead.
Sequence of Histone-lysine N-methyltransferase NSD2 (Homo sapiens) (O96028 whole entry, looked up): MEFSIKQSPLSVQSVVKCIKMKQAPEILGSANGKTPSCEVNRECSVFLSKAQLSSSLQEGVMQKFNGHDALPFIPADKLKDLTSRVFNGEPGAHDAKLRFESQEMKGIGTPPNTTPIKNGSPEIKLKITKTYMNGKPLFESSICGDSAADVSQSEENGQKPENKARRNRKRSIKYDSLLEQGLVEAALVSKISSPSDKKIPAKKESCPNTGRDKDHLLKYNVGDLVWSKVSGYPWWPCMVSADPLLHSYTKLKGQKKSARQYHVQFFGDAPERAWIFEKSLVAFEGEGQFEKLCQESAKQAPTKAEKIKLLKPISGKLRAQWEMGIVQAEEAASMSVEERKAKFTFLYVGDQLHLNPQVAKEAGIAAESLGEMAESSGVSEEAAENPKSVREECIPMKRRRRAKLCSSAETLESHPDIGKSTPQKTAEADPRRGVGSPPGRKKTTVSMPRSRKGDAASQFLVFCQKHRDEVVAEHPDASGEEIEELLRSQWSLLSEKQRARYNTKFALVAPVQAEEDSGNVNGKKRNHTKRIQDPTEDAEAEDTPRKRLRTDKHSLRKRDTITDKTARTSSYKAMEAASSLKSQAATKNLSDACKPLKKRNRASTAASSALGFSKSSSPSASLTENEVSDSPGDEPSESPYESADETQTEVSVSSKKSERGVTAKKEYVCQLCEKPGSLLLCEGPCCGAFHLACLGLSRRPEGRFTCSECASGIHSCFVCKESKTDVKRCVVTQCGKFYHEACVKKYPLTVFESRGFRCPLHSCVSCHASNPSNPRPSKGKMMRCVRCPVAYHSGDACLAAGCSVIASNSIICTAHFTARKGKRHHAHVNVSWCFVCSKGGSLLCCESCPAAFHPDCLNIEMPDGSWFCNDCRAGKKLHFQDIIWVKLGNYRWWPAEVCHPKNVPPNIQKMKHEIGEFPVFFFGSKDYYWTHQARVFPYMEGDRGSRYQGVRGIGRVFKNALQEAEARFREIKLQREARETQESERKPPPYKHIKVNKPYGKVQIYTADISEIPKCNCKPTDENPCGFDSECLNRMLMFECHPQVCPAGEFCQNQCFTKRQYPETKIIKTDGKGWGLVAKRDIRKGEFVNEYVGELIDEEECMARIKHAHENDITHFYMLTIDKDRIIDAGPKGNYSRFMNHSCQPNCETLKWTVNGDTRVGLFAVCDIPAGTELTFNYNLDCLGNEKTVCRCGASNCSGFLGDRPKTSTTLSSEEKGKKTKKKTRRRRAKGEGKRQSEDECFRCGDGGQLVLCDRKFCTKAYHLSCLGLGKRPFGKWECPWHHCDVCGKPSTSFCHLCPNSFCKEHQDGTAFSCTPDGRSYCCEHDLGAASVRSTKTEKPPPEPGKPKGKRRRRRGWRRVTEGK
With `COC(=O)[C@@H](Cc1ccccc1)NC(=O)NCCc1ccccc1`, the inhibition was 0.664%.
For `CCOC(=O)c1csc(NC(=O)C2CCCN(S(=O)(=O)c3ccc(Cl)s3)C2)n1` (stereo not drawn), the inhibition is 2.06%.
`O=C(Nc1ccc(C(=O)O)c(O)c1)c1ccccc1`: the inhibition is -0.136%.
For the molecule `C=CCNC(=O)CCCOc1cccc(C)c1`, the inhibition is -2.74%.
In the case of `COc1cc(C(C)=O)ccc1OC(C)C(=O)Nc1ccc(S(=O)(=O)N2CCCC2)cc1` (stereo not drawn), the inhibition was -0.04%.
To `COc1cc(NC(=O)COC(=O)c2ccc([N+](=O)[O-])s2)cc(OC)c1OC` belongs 72.8% (active); to `COc1cccc(-c2cc(CNC(=O)[C@@H](Cc3ccccc3)NC(=O)[C@H]3O[C@@H](n4cnc(C(N)=O)n4)[C@H](O)[C@@H]3O)no2)c1`, -0.483%.
`O=C(CNC(=O)C1COc2ccccc2O1)N/N=C/c1cc(Br)c(O)c(Br)c1` (stereo not drawn): the inhibition is 26.9%.
Take `CCOC(=O)c1nnn(-c2nonc2OC)c1-c1ccccc1`: the inhibition is 113% (active).
As to `Cc1ccccc1NC(=O)CCOc1ccccc1`, the inhibition is -2.79%.
To `CCN1CCCC1CNc1ncnc2c1[nH]c1ccc(F)cc12` (stereo not drawn) belongs 74.6% (active).
As to `CCCCN1CCN(C(=O)c2ccc3c(c2)NC(=O)C(C)(C)O3)CC1`, the inhibition was 8.11%.
As to `CSc1nccc(-c2ccc(S(=O)(=O)Nc3ccc(C(O)(C(F)(F)F)C(F)(F)F)cc3)s2)n1`, the inhibition is 3.98%.
In the case of `CCOc1ccc(Cl)cc1-c1cc(C(=O)NCc2cccs2)[nH]n1`, the inhibition was 0.509%.
In the case of `COC(=O)C1=C(C)N(Cc2cccc(C(F)(F)F)c2)C(=NCc2ccccc2)NC1c1ccccc1C(F)(F)F` (stereo not drawn), the inhibition is -2.64%.
Next, `Cn1ncc2c(NNC(=O)Cc3cccc4ccccc34)ncnc21`: -5.08%.
Consider `Clc1ccc(-n2c(COc3ccccc3)nnc2SCc2nc3ccccc3[nH]2)cc1`, for which the inhibition is 1.86%.
In the case of `Cc1ccc(C(=O)N(Cc2ccccn2)CC2CCCO2)cc1` (stereo not drawn), the inhibition was -6.08%.
`O=C(CN1CCCc2ccccc21)NCc1ccc(F)cc1`: the inhibition was 0.199%.
Next, `CCC(NC(=O)C1C2C=CC3(CN(Cc4ccccc4)C(=O)C13)O2)c1ccccc1` (stereo not drawn): -0.276%.
On to `Cc1ccc(S(=O)(=O)N[C@H](CO)C(C)C)cc1`, for which the inhibition was -1.39%.
With `c1csc(-c2nnc(SCc3nc4ccccc4[nH]3)o2)c1`, the inhibition was -7.8%.
Turning to `COC(=O)CNC(=O)c1ccccc1[N+](=O)[O-]`, the inhibition was 0.597%.
Regarding `O=[N+]([O-])c1ccccc1NCc1ccc(Cl)cc1`, the inhibition was 7.1%.
Consider `CC(=O)N1CCCN(C2=Nc3ccccc3Sc3ccccc32)CC1`, for which the inhibition is 0.906%.
For `O=C(/C=C/c1ccc(Cl)cc1Cl)NCc1ccco1`, the inhibition was 57.4% (active).
Next, `COc1ccccc1CNC(=O)c1cc(-c2cc(F)ccc2OC)n[nH]1`: 4.87%.
With `COC(=O)[C@H](Cc1ccccc1)NC(=O)Nc1ccc(OC)cc1`, the inhibition was -1.09%.
Regarding `COc1ccccc1CCNC(=O)C1CCN(c2nc(C)cc(C)n2)CC1`, the inhibition was -3.97%.
Take `CC1CCN(CCC(=O)Nc2ccccc2)CC1`: the inhibition is 51.1% (active).
`COc1cccc(CNC(=O)C2CCCN(c3nc4ccccc4o3)C2)c1OC` (stereo not drawn): the inhibition was 0.947%.
Regarding `Cc1ccc(-n2c(SCC(=O)Nc3cccc4ccccc34)nnc2-c2ccco2)cc1`, the inhibition is -0.2%.
Turning to `Cc1cc(C)cc(N(CC(=O)NCCSCc2ccco2)S(C)(=O)=O)c1`, the inhibition was 7.95%.
